Reference: PubChem BioAssay (Tox21)
Results filed as inconclusive are left out. The source made the active and inactive calls. Unless noted, the call rests on the fitted dose curve.

How the values were obtained:
[1] = Nuclear factor erythroid 2-related factor 2/antioxidant responsive element (Nrf2/ARE) small molecule agonists: qHTS cell viability counter screen in human keratinocytes (AID 1919968; active means well fitted curve in the direction sought with a large enough effect in the repeat runs; an effect the other way counts as inactive or inconclusive; further: nearly all actives have a fitted effect of over 55% in size)
In short: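 Seed 1,500 KeratinoSens cells per well, then incubate 5 h at 37 C/5% CO2. Add compounds in DMSO and incubate 23 h. Add CellTiter-Fluor, wait 1 h and read fluorescence.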

[2] = Nuclear factor erythroid 2-related factor 2/antioxidant responsive element (Nrf2/ARE) small molecule agonists: luciferase reporter gene qHTS assay in human keratinocytes (AID 1919969); further: nearly all actives have a fitted effect of over 35% in size
[3] = molecular target: Gonadotropin-releasing hormone receptor (Homo sapiens) (UniProt P30968); assay: Human gonadotropin-releasing hormone receptor (GnRHR) small molecule agonists, calcium flux assay in GnRHR-HEK293 cells (AID 1920063); further: nearly all actives have a fitted effect of over 35% in size
In short: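 Cells: HEK293 stably expressing human GnRHR. Steps: overnight (18 h) culture, 1 h calcium dye loading at 37 C, compound addition, kinetic fluorescence read at 480/540 nm. Each compound tested at 15 concentrations in triplicate.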

[4] = molecular target: KiSS-1 receptor (Homo sapiens) (UniProt Q969F8); assay: Human kisspeptin (KISS1R) small molecule agonists, calcium flux assay in KISS1R-HEK293 cells (AID 1920064; active means well fitted curve in the direction sought with a large enough effect in the repeat runs; an effect the other way counts as inactive or inconclusive)
In short: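 Cells plated and incubated 18 h; dye added, 1 h at 37 C; compounds in DMSO pinned in; signal read at 480/540 nm every second for 3 min. Each compound tested at 15 concentrations in triplicate.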

[5] = G protein-coupled receptor (GPCR) small molecule agonists, calcium flux assay: HEK293 wild type cell line counter screen (AID 1920065)
In short: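 Counter-screen of the Tox21 10K library for non-specific calcium release: dye-loaded cells received compounds in DMSO and were monitored by kinetic fluorescence (480/540 nm, 3 min). Fifteen concentrations, run in triplicate.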

[6] = p53 small molecule agonists, cell-based qHTS assay with human liver microsomes (AID 1963577);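 further: p53 response element beta-lactamase reporter cells with liver microsomes plus NADPH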
In short: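 Reporter activation was measured by LiveBLAzer fluorescence intensity in p53RE-bla cells, which had been exposed to compounds for 16 h at 37 C alongside 0.5 mg/mL human liver microsomes and 0.5 mg/mL NADPH (final concentrations).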

[7] = p53 small molecule agonists, cell-based qHTS assay with rat liver microsomes (AID 1963578)
In short: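 Compound in DMSO added to p53RE-bla cells 5 h post-plating; rat microsomes/NADPH 0.5 mg/mL final; 16 h, 37 C; LiveBLAzer 2 h RT.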

[8] = p53 small molecule agonists, cell-based qHTS assay with human liver microsomes: qHTS cell viability counter screen (AID 1963579); further: nearly all actives have a fitted effect of over 45% in size
In short: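 HLM-supplemented (0.5 mg/mL final) and NADPH-supplemented (0.5 mg/mL final) p53RE-bla cultures, 4,000 cells per well, were dosed with compounds in DMSO for 16 h at 37 C; luminescent ATP detection (CellTiter-Glo, 30 min, room temperature) quantified surviving cells.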

[9] = p53 small molecule agonists, cell-based qHTS assay with rat liver microsomes: qHTS cell viability counter screen (AID 1963580); further: nearly all actives have a fitted effect of over 45% in size
In short: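 Intracellular ATP, by CellTiter-Glo luminescence, defines viability. HCT-116 p53RE-bla cells, 4,000 per well, were compound-treated in the presence of rat liver microsomes and NADPH for 16 h at 37 C.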

[10] = p53 small molecule agonists, cell-based qHTS assay: qHTS cell viability counter screen (AID 1963581); further: nearly all actives have a fitted effect of over 45% in size
In short: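 Cells: HCT-116 with p53 response element-driven beta-lactamase. Treatment: 16 h, 37 C, compounds in DMSO. Read: CellTiter-Glo luminescence after 30 min RT.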

[11] = p53 small molecule agonists, cell-based qHTS assay (AID 1963582; active means well fitted activation curve with a large enough effect in the signal ratio in the repeat runs, not every such curve was filed as active; the % refers to the signal ratio)
In short: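 Quantitative HTS in p53RE-bla cells: after a 5 h settling period, compounds delivered in DMSO were left on cells for 16 h at 37 C, and reporter induction was measured as fluorescence following 2 h substrate loading.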

[12] = molecular target: 5-hydroxytryptamine receptor 2A (Homo sapiens) (UniProt P28223); assay: 5-hydroxytryptamine receptor 2A (HTR2A) small molecule antagonists, cell-based qHTS assay (AID 1963586); further: nearly all actives have a fitted effect of over 45% in size
In short: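 Antagonist-mode intracellular calcium assay: DOI (4 nM) added after 5 min compound pre-incubation at room temperature to dye-loaded HTR2A-CHO cells. Fluorescence followed for 3 min, sampled every second.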

[13] = molecular target: 5-hydroxytryptamine receptor 2A (Homo sapiens) (UniProt P28223); assay: 5-hydroxytryptamine receptor 2A (HTR2A) small molecule agonists, cell-based qHTS assay (AID 1963587); further: nearly all actives have a fitted effect of over 30% in size
In short: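 Kinetic calcium-flux fluorescence (2 min, 1 sec intervals) after compound addition in agonist mode. HTR2A-CHO cells were cultured 18 h, then dye-loaded 1 h at 37 C.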

[14] = molecular target: Muscarinic acetylcholine receptor M1 (Homo sapiens) (UniProt P11229); assay: Cholinergic receptor muscarinic 1 (CHRM1) small molecule antagonists, cell-based qHTS assay (AID 1963588); further: nearly all actives have a fitted effect of over 40% in size
In short: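 CHRM1-CHO calcium-flux assay, antagonist mode. Cells were seeded 18 h, dye-loaded 1 h at 37 C and given compound for 5 min at RT, then acetylcholine was added at 50nM. FDSS fluorescence was read 3 min; 15 concentrations, three runs.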

[15] = molecular target: Muscarinic acetylcholine receptor M1 (Homo sapiens) (UniProt P11229); assay: Cholinergic receptor muscarinic 1 (CHRM1) small molecule agonists, cell-based qHTS assay (AID 1963589); further: nearly all actives have a fitted effect of over 35% in size
In short: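 Agonist-mode qHTS in CHO cells stably carrying human muscarinic M1. Intracellular calcium is tracked by fluorescence every second after compound transfer; each compound runs at 15 concentrations in three independent runs.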

[16] = cAMP Responsive Elements (CRE) small molecule agonists, cell-based qHTS assay (AID 1963590)
In short: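 Agonist mode qHTS in CRE-bla HEK 293T cells: compounds dosed from DMSO for 3 h at 37 C/5% CO2, followed by LiveBLAzer B/G FRET substrate for 2 h at room temperature.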

[17] = cAMP Responsive Elements (CRE) small molecule antagonists, cell-based qHTS assay (AID 1963591; active means well fitted inhibition curve with a large enough effect in the signal ratio in the repeat runs, not every such curve was filed as active; the % refers to the signal ratio)
In short: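 Antagonist mode: test compounds are co-incubated with the adenylyl cyclase activator NKH477 (0.25 uM final) on CRE-bla HEK293T cells for 3 h at 37 °C, followed by LiveBLAzer substrate loading.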

[18] = molecular target: Beta-2 adrenergic receptor (Homo sapiens) (UniProt P07550); assay: Adrenergic beta2 receptor (ADRB2) small molecule antagonists, cell-based qHTS assay (AID 1963592); further: series mostly up to about 92 µM; nearly all actives have a fitted effect of over 50% in size
In short: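 Cells (CHO, stable ADRB2 overexpression) incubated 18-20hr at 37C; compounds added from DMSO; agonist mix (1nM isoproterenol, 100uM IBMX, 25uM Ro-20-1724) added; 0.5hr RT; d2-cAMP and anti-cAMP-cryptate added; 1hr RT; 665/615 nm read.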

[19] = molecular target: Beta-2 adrenergic receptor (Homo sapiens) (UniProt P07550); assay: Adrenergic beta2 receptor (ADRB2) small molecule agonists, cell-based qHTS assay (AID 1963593);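 further: CHO cells stably overexpressing human ADRB2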
In short: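 CHO cells stably over-expressing ADRB2 were plated overnight at 37C, then dosed with compounds plus a stimulation mix containing 100uM IBMX and 25uM Ro-20-1724 for 0.5hr at room temperature. cAMP was measured by HTRF competition, 1hr.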

[20] = molecular target: D(2) dopamine receptor (Homo sapiens) (UniProt P14416); assay: Dopamine D2 receptor (DRD2) small molecule agonists, cell-based qHTS assay (AID 1963594); further: nearly all actives have a fitted effect of over 35% in size
In short: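 cAMP accumulation in DRD2-HEK293 cells measured by HTRF after 1 h detection; compounds added 10 min before NKH477 (200nM […]) forskolin-analogue stimulation, 30 min at room temperature, with Ro20-1724 present at 0.1 mM final.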

Measured: Potency

Chain of D(2) dopamine receptor (Homo sapiens) (P14416 whole entry, looked up): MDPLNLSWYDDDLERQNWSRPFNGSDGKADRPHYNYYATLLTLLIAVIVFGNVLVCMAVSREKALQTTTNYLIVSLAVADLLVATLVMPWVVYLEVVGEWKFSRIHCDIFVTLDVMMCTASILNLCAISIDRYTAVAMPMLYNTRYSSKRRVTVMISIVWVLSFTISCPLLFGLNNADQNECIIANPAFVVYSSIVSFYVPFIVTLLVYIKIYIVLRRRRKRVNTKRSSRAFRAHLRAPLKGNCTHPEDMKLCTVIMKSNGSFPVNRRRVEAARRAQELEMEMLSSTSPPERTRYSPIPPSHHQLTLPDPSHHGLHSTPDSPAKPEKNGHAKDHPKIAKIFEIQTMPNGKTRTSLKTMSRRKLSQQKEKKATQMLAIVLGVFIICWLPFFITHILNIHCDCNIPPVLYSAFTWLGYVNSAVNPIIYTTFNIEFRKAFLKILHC
Chain of 5-hydroxytryptamine receptor 2A (Homo sapiens) (P28223 whole entry, looked up): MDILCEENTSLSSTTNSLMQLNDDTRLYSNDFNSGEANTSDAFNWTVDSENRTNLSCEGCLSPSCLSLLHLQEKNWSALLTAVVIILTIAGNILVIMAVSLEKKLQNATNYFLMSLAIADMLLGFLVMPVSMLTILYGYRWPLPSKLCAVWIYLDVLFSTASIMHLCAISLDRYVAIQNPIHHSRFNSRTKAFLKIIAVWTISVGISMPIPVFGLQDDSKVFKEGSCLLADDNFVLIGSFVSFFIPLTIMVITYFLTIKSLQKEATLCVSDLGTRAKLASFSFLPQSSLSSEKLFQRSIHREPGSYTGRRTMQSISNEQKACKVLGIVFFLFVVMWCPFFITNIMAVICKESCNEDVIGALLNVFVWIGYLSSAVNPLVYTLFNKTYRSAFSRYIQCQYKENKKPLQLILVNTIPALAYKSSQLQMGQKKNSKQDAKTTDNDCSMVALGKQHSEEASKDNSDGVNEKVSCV
Chain of Gonadotropin-releasing hormone receptor (Homo sapiens) (P30968 whole entry, looked up): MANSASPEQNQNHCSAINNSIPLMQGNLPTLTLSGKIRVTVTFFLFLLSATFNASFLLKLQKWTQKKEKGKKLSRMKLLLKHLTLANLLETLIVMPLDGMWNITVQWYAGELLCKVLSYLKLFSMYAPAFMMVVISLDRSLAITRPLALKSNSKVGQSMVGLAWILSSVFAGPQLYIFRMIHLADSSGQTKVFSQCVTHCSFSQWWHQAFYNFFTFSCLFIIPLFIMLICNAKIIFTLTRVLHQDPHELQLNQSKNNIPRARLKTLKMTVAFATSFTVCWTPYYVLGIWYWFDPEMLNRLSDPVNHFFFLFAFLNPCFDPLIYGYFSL
Chain of Muscarinic acetylcholine receptor M1 (Homo sapiens) (P11229 whole entry, looked up): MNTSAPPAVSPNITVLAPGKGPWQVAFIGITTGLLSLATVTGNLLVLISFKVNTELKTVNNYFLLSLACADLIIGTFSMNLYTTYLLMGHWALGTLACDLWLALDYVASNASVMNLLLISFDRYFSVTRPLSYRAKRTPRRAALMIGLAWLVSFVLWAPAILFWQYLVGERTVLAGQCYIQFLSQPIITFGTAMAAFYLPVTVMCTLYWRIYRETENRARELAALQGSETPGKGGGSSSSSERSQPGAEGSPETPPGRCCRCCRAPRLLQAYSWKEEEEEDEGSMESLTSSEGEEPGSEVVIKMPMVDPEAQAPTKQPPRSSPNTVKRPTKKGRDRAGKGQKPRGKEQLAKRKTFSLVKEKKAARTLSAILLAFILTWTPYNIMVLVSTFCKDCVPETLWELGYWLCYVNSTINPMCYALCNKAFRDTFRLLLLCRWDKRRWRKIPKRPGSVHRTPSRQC
Chain of Beta-2 adrenergic receptor (Homo sapiens) (P07550 whole entry, looked up): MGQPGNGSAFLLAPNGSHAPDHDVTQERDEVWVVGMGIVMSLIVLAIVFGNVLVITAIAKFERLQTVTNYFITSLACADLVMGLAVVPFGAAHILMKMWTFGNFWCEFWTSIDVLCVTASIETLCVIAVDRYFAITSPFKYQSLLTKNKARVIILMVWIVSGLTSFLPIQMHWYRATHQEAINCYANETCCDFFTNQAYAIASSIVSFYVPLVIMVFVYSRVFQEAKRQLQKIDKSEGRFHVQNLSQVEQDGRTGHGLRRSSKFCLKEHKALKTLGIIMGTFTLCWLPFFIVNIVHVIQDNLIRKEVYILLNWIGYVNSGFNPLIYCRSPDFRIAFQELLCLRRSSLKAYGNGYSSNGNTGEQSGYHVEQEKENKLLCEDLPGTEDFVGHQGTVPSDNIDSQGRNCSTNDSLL
Chain of KiSS-1 receptor (Homo sapiens) (Q969F8 whole entry, looked up): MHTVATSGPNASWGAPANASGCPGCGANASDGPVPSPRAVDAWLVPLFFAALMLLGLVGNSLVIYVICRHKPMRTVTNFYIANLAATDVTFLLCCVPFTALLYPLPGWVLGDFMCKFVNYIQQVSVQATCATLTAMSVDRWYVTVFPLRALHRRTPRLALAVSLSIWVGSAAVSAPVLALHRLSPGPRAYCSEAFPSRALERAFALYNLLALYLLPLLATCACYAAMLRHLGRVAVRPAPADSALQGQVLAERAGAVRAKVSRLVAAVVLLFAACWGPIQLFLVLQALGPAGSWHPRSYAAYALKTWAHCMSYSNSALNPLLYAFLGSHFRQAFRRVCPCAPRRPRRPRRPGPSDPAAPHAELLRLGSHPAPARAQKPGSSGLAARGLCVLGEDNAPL

C[n+]1ccn(Cc2ccccc2)c1
inactive: all assays above

CC1(C)Oc2ccc(C#N)cc2[C@@H](N2CCCC2=O)[C@@H]1O
inactive: all assays above

F[Si-2](F)(F)(F)(F)F
inactive: all assays above

CCOC(=O)C(C)C(C)=O (stereo not given)
inactive: all assays above

COC(=O)c1cc(Cl)c(NC(C)=O)cc1OC
inactive: all assays above

CCCCC(O)/C=C(C)/C=C/C=C/C(=O)N1CCCC1=O (stereo not given)
inactive: all assays above

COc1ccccc1C=O
inactive: all assays above
